For 40 sequences, PBM binding z-score results are on record in the supplement of paper PMC6555819.

One experiment concerns FXR:RXRa (NR concentration 270 nM, RXRa partner concentration 90 nM). The experiment is described as follows: PBM binding z-score (relative to random genomic background probes); higher = stronger binding; sequences stand for … in GC…GCGATTGACAGCGTAGAATGAAGG
An outline of the steps: (§1)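 Ligand-free nuclear receptor dimers were bound for 1 h to custom Agilent 4×180K protein-binding microarrays. Detection used antibodies against each partner (one per run). Binding z-scores rest on regression-normalized fluorescence, with random background probes as the reference.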
As for CCTAGTGGGCCATTCAGAGGTCATTGATCATATG, the PBM binding z-score was determined as 2.85.
In turn, TAGCCTAGGTCATGGTCCAGTATACCACGCGAAC came in with a PBM binding z-score of 3.98.
As for CAAACTAGGTCAAAGGTCTAAGTCGAGCCAACCA, the PBM binding z-score was 5.29.
CCTACTGGGCCATCAGGTCATAGATATCAACGTT yielded a PBM binding z-score of 1.22.
In turn, TCTATTAGTTGGTTAGGGCAACCGAAACAGCGGA yielded a PBM binding z-score of 0.675.
For the sequence CGTCCAAGGTTAGCAGGTCAGTGAAAGCGACGTG, the PBM binding z-score was 1.34.
The sequence GGTGCTAGGTCAGGTTGGTCAGCTAACGGGTACG showed a PBM binding z-score of 1.56.
Consider TTACCAAGGTGGGCTGAGGTCGTTGATCCAACTC, for which the PBM binding z-score stood at 1.56.
Take CAAACTAGGTCAAAGGTCATAGTCGAGCCAACCA: the PBM binding z-score was 7.9.
The sequence GCTGTTAGTTGAAAGGGCAACCGAATGATTCTCG showed a PBM binding z-score of 0.495.
CGAACTAGGTCAGCCAGGACAGTGAATACATTGA showed a PBM binding z-score of 1.87.
Take CCTACTGGGCCATCAGGTCATGGATATCAACGTT: the PBM binding z-score amounted to 1.24.
With GGAACGAGGGCATTCGAGTTGATGGCATGGCGAT, the PBM binding z-score was 1.48.
For TAGCCTTGGTCAGATCGGGCCAGTATACGCTATA, the PBM binding z-score is -0.504.
On the same count and under the same terms, under AGAATGAGGTTAAGATCAGGGACACAGAATACAT stands 2.45.
Regarding AGTCAAAGTTCACTAGGTGACGTAAGATTCAGCT, the PBM binding z-score stood at 5.44.
As to GCTGCTAGGTCAACTGATGGTCAGTTAAAGCTCG, the PBM binding z-score was 3.99.
GGCACGAGGGCATTCGAGTTGATAGCATGGCGAT registered a PBM binding z-score of 1.22.
As to ACTCGGAGGACAAAGGTCAGAGCAACGCCAGTGA, the PBM binding z-score is 4.23.
The same measure, in the same setting: to ACTCGGAGAACAAAGGTCAGAGCTACGCCAGTGA belongs 3.2; to TAGCCTAGGTCATGGGCCCGTATACCACGCGAAC, 4.69; to ATATGTAGATTAAGGGTCATTCAGGTTGGTTCGC, 3.93.
On to CGTCAAAGTTCAACCAAGGTAACGTAAAGCACGC, for which the PBM binding z-score was 7.34.
In turn, GATACAGGGTCAGTTAGAGGCCAGAGTATGGAAA had a PBM binding z-score of 4.02.
Take ACATGTAGGTTAGCTGGGGTCATTCAGACTAGGC: the PBM binding z-score amounted to 5.12.
On to TCTATTAGTTGATTAGGGCAAACGAAACAGCGGA, for which the PBM binding z-score is 0.336.
AGTCAAAGTTCAGGACGAGGTAACCTAAAGCACG showed a PBM binding z-score of 4.17.
In turn, CGTCCAAGGTCAGGGAGGTCAGTGAATGCCGAGT showed a PBM binding z-score of 6.32.
The same measure, in the same setting: under GCGACTGGGGCATCAGCAGGTTAACATAACTTAA stands -0.169; under CCTACTGGGCCAAGGTCATTGATCAGTCAAAGCA, 2.95; under TAGCCTAGGTCATGCGGGCCAGTCTAGTGTCGGC, 3.89.
Sequence ATCGAAAGGTCGAAGGTGAGTTTACCCACCCGAA came in with a PBM binding z-score of 4.75.
Same read-out and setting: under GCAGACAGGTGAAACGTAGGTAACTCAGGGTGGC stands -0.116; under TCATACAGGTGAAGGTAACTCAGGTACGCAGTCG, 1.02.
Sequence TAGCCTAGGTCATTCAGGGGCCAATATAGAAAGC had a PBM binding z-score of 4.5.
The sequence CCTCACGGGTCAAGGTTATAGCACGGGTGGTACG returned a PBM binding z-score of 5.02.
Same read-out and setting: under TCGAGTGGGTTAGTCGGGGCATTCAGCCAACATA stands 0.26; under CAAACTAGGCCAAAGGTCAAAGTCGAGCCAACCA, 6.1; under CAAACTAGGGCACCGGAAGGTCAAAGTCCGCATG, 3.3.
Same read-out and setting: to CTCGAAATGTCGGTTGAGGTGAGTATACGGATAA belongs 0.47.

A further experiment deals with LXRa:RXRa (NR concentration 270 nM, RXRa partner concentration 90 nM). Described as above. An outline of the steps:
as §1
CCTAGTGGGCCATTCAGAGGTCATTGATCATATG returned a PBM binding z-score of 4.29.
Sequence TAGCCTAGGTCATGGTCCAGTATACCACGCGAAC came in with a PBM binding z-score of 3.17.
Sequence CAAACTAGGTCAAAGGTCTAAGTCGAGCCAACCA yielded a PBM binding z-score of 4.37.
CCTACTGGGCCATCAGGTCATAGATATCAACGTT: the PBM binding z-score was determined as 0.89.
TCTATTAGTTGGTTAGGGCAACCGAAACAGCGGA registered a PBM binding z-score of 0.576.
Sequence CGTCCAAGGTTAGCAGGTCAGTGAAAGCGACGTG gave a PBM binding z-score of 1.26.
In turn, GGTGCTAGGTCAGGTTGGTCAGCTAACGGGTACG came in with a PBM binding z-score of 1.33.
On to TTACCAAGGTGGGCTGAGGTCGTTGATCCAACTC, for which the PBM binding z-score amounted to 0.463.
The same measure, in the same setting: under CAAACTAGGTCAAAGGTCATAGTCGAGCCAACCA stands 6.85.
In turn, GCTGTTAGTTGAAAGGGCAACCGAATGATTCTCG returned a PBM binding z-score of 0.93.
CGAACTAGGTCAGCCAGGACAGTGAATACATTGA gave a PBM binding z-score of 0.875.
On to CCTACTGGGCCATCAGGTCATGGATATCAACGTT, for which the PBM binding z-score is 1.22.
Regarding GGAACGAGGGCATTCGAGTTGATGGCATGGCGAT, the PBM binding z-score came to 1.27.
Consider TAGCCTTGGTCAGATCGGGCCAGTATACGCTATA, for which the PBM binding z-score was -0.892.
On the same count and under the same terms, under AGAATGAGGTTAAGATCAGGGACACAGAATACAT stands 2.04.
With AGTCAAAGTTCACTAGGTGACGTAAGATTCAGCT, the PBM binding z-score came to 5.36.
GCTGCTAGGTCAACTGATGGTCAGTTAAAGCTCG: the PBM binding z-score was found to be 3.11.
Sequence GGCACGAGGGCATTCGAGTTGATAGCATGGCGAT yielded a PBM binding z-score of 1.79.
On the same count and under the same terms, to ACTCGGAGGACAAAGGTCAGAGCAACGCCAGTGA belongs 4.45; to ACTCGGAGAACAAAGGTCAGAGCTACGCCAGTGA, 3.85; to TAGCCTAGGTCATGGGCCCGTATACCACGCGAAC, 3.5.
The sequence ATATGTAGATTAAGGGTCATTCAGGTTGGTTCGC came in with a PBM binding z-score of 4.24.
Sequence CGTCAAAGTTCAACCAAGGTAACGTAAAGCACGC had a PBM binding z-score of 6.27.
GATACAGGGTCAGTTAGAGGCCAGAGTATGGAAA returned a PBM binding z-score of 2.54.
With ACATGTAGGTTAGCTGGGGTCATTCAGACTAGGC, the PBM binding z-score is 5.55.
Take TCTATTAGTTGATTAGGGCAAACGAAACAGCGGA: the PBM binding z-score was 0.43.
Still for that read-out and setting: under AGTCAAAGTTCAGGACGAGGTAACCTAAAGCACG stands 3.71; under CGTCCAAGGTCAGGGAGGTCAGTGAATGCCGAGT, 5.28; under GCGACTGGGGCATCAGCAGGTTAACATAACTTAA, -0.338.
Sequence CCTACTGGGCCAAGGTCATTGATCAGTCAAAGCA yielded a PBM binding z-score of 3.12.
TAGCCTAGGTCATGCGGGCCAGTCTAGTGTCGGC returned a PBM binding z-score of 3.03.
ATCGAAAGGTCGAAGGTGAGTTTACCCACCCGAA had a PBM binding z-score of 3.73.
GCAGACAGGTGAAACGTAGGTAACTCAGGGTGGC yielded a PBM binding z-score of 0.0027.
In turn, TCATACAGGTGAAGGTAACTCAGGTACGCAGTCG registered a PBM binding z-score of 2.17.
Still for that read-out and setting: to TAGCCTAGGTCATTCAGGGGCCAATATAGAAAGC belongs 4.59; to CCTCACGGGTCAAGGTTATAGCACGGGTGGTACG, 3.42; to TCGAGTGGGTTAGTCGGGGCATTCAGCCAACATA, 0.197.
For CAAACTAGGCCAAAGGTCAAAGTCGAGCCAACCA, the PBM binding z-score is 5.86.
In turn, CAAACTAGGGCACCGGAAGGTCAAAGTCCGCATG gave a PBM binding z-score of 3.78.
Sequence CTCGAAATGTCGGTTGAGGTGAGTATACGGATAA yielded a PBM binding z-score of -0.279.
